# HIF-2a block – blocks HIF-2a reporter activity; inhibition, % at 18.8 µM; 0.72% of 360,000 active; 786-0 RCC cells HIF-2a reporter, luciferase luminescence, overnight;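 active = inhibition of the luminescence signal of 40% or more relative to plate controls, in a single-dose primary screen at 18.75 µM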
# PAX8 inh HTS – inhibitors of PAX8 transcriptional activity in RMG-I cells | 1.2% of 360,000 active | RMG-I TPO-luciferase reporter, SteadyGlo, 24 h | inhibition, % at 12.6 µM;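 active = mean replicate inhibition at least 60% with every replicate also reaching 60%; inconclusive = only one of the two criteria is met; inactive = mean below 60% and not all replicates reaching 60%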;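 also: luciferase light reporting Pax8 driven TPO promoter activity; plate controls were median of neutral control wells for no effect and mitoxantrone controls for full effect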
# CF NFkB inh – inhibitors of cystic fibrosis induced NF-kB; KKLEB NF-kB-GFP reporter, PAF-induced, GFP fluorescence overnight; inhibition, % at 5 µM; 0.86% of 360,000 active;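 active = at least 50% inhibition at 5 µM, scaled per plate between neutral and stimulator controls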;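 also: PAF is a Pseudomonas aeruginosa culture filtrate used as stimulus; plate controls were PAF-stimulated DMSO wells for no effect and unstimulated DMSO wells for full effect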
# EWS-Fli inh – blocks EWS/Fli oncoprotein-driven transcription; A673 NR0B1-luciferase reporter, viability-normalised; inhibition, % at 12.6 µM; 0.67% of 350,000 active; AID 651661;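 active = mean inhibition of at least 50% after viability correction, with every replicate also passing that limit; inconclusive = mean reaches 50% but only one of two replicates passes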;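 also: firefly luciferase signal divided by Alamar Blue viability fluorescence both relative to DMSO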
# KKLEB cytotox – reduces viability of KKLEB cystic fibrosis airway cells; AID 602141; activity change (cytotoxicity), % at 5 µM; 0.36% of 360,000 active; KKLEB CF airway cells viability, ATPlite luminescence, overnight; stronger effect = lower value; cells stimulated with P. aeruginosa culture filtrate;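 active = corrected activity change at or below -50% at 5 µM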
# * hit, by the source's call; ? = inconclusive; nt = not tested or not shown. Sampled rows, rich in hits. Any-hit rate of the full collection: about 2.1%.
SMILES,HIF-2a block,PAX8 inh HTS,CF NFkB inh,EWS-Fli inh,KKLEB cytotox
COc1ccc(CN(C)C[C@@H]2OCCCC[C@@H](C)Oc3ccc(NC(=O)Nc4ccccc4)cc3C(=O)N([C@@H](C)CO)C[C@H]2C)cc1,nt,-11,nt,1,nt
O=C(Cc1ccccn1)N[C@H]1CC[C@H](CCNC(=O)c2cc(Cl)cc(Cl)c2)O[C@H]1CO,nt,6,nt,-5,nt
C[C@@H]1CN([C@@H](C)CO)C(=O)Cc2cc(N(C)C)ccc2O[C@@H]1CN(C)Cc1ccc(C(=O)Nc2ccccc2N)cc1,nt,76*,nt,?,nt
Cc1ccc(S(=O)(=O)Nc2cccc3c2O[C@@H](CN(C)C(=O)Nc2ccc(C(F)(F)F)cc2)[C@@H](C)CN([C@H](C)CO)C3=O)cc1,nt,104*,nt,0,nt
CC(C)C[C@H]1CN([C@@H](Cc2ccc(O)cc2)CN2CCC[C@@H]2CN2C(=S)NC[C@@H]2Cc2ccccc2)C(=S)N1CC1CCCCC1,-5,42,3,8,-3
COC(=O)C[C@H]1CC[C@@H]2[C@H](COc3ccc(NC(=O)c4ccc(F)cc4)cc3C(=O)N2C)O1,nt,8,nt,-23,nt
O=C(NCCc1c[nH]c2ccccc12)c1cc([N+](=O)[O-])cc([N+](=O)[O-])c1,15,9,-20,13,7
CC(C)COc1ccc(-c2nnc(-c3ccco3)o2)cc1,-75,nt,-20,nt,1
CN1c2ccc(-c3ccc(F)cc3)cc2[C@H]2[C@H](CCN2S(=O)(=O)c2ccc(F)cc2)[C@H]1CO,nt,-3,nt,?,nt
CCOC(=O)c1sc(Nc2nc(C)cc(C)n2)nc1C,-26,33,-12,54*,7
Cc1c(CCC(=O)N2CCC(C(=O)O)CC2)c(=O)oc2cc3oc4c(c3cc12)CCCC4,58*,nt,10,43,-12
COC(=O)[C@]1(Cc2ccccc2)N=C(c2ccc(OCCCO)cc2)O[C@@H]1c1ccccc1,nt,5,nt,11,nt
CN1CCN(C(=O)C[C@@H]2C[C@@H]3c4cc(NC(=O)NC5CCCC5)ccc4O[C@@H]3[C@@H](CO)O2)CC1,nt,-1,nt,0,nt
C[C@@H]1CCCCO[C@H](CN(C)Cc2ccccc2)[C@H](C)CN([C@@H](C)CO)C(=O)c2cc(NC(=O)C3CCCCC3)ccc2O1,nt,16,nt,10,nt
CN1C(=O)c2cc(NC(=O)c3ccccc3Cl)ccc2OC[C@@H]2O[C@@H](CC(=O)NCC(F)(F)F)CC[C@@H]21,nt,4,nt,-4,nt
Cc1cc2nnc(SCC(=O)NCc3ccco3)n2c2ccccc12,-10,31,-3,51*,-6
C[C@@H]1CN([C@@H](C)CO)C(=O)Cc2cc(NC(=O)c3ccncc3)ccc2O[C@@H]1CN(C)Cc1ccc(-c2ccccc2)cc1,nt,102*,nt,-16,nt
CCN1CCN(Cc2ccc(NC(=O)c3cc(NC(=O)c4cc(-c5ccc(OC)cc5)n[nH]4)cc(OC)c3)cc2C(F)(F)F)CC1,-32,?,14,51*,-10
C[C@H](O)C#Cc1ccc([C@H]2[C@H]3CN(C(=O)Nc4ccccc4)CCCCN3[C@H]2CO)cc1,nt,69*,nt,-3,nt
O=C(NCc1cccs1)C1Cc2c(-c3ccc(Cl)cc3)ccnc2O1 (stereo not given),-22,nt,31,70*,-18
Cc1ccccc1S(=O)(=O)N1CC[C@H]2[C@H](CO)Nc3ccc(-c4ccc(C#N)cc4)cc3[C@H]21,nt,-24,nt,8,nt
Cc1ccc(S(=O)(=O)Nc2ccc3c(c2)C(=O)N([C@H](C)CO)C[C@@H](C)[C@H](CN(C)C(=O)Nc2ccc(C(F)(F)F)cc2)OCCCC[C@@H](C)O3)cc1,nt,69*,nt,18,nt
C[C@H](CO)N1C[C@H](C)[C@@H](CN(C)Cc2ccc(C(F)(F)F)cc2)OCCCC[C@H](C)Oc2ccc(NS(=O)(=O)c3ccc(Cl)cc3)cc2C1=O,nt,99*,nt,19,nt
COc1ccccc1S(=O)(=O)N1CC[C@@H]2[C@H](CO)Nc3ccc(-c4ccc(C#N)cc4)cc3[C@@H]21,nt,17,nt,6,nt
CC1C=NC(S(=O)(=O)N2CC[C@@H]3[C@H]2c2cc(-c4ccc(F)cc4)ccc2N(C)[C@H]3CO)=N1 (stereo not given in full),nt,-19,nt,-5,nt
SMILES,HIF-2a block,PAX8 inh HTS,CF NFkB inh,EWS-Fli inh,KKLEB cytotox
CN(C)c1ccc(C=c2c3cc([N+](=O)[O-])ccc3n3c2cc(-c2ccccc2)[n+]3C)cc1,75*,114*,-30,56*,-52*
O=C(Nc1cccc(NC(=O)c2cccs2)c1)c1ccc([N+](=O)[O-])o1,25,101*,-19,14,1
O=C(N/N=C/c1cccc([N+](=O)[O-])c1O)c1cccs1,-13,16,0,69*,8
CC(C)Oc1ccc(C(=O)Nc2nnc(SCC(=O)N3CCOCC3)s2)cc1,48*,70*,12,60*,-74*
CCN(CC)CCCNc1nc(-c2ccccc2)nc2ccccc12,-23,nt,-14,nt,5
C/C=C/c1ccc([C@@H]2[C@H](CO)N3C(=O)CN(Cc4ccc(F)cc4)C[C@@H]23)cc1,nt,nt,nt,-1,nt
CCOc1ccc(/C=N/n2cnnc2)cc1,9,nt,3,nt,9
O=C1C(=C2SCCCS2)CC/C1=C\c1ccc(F)cc1,65*,nt,-11,nt,-78*
CN(C)C(=O)c1cccc(-c2ccc(C3[C@H]4CNC[C@@H]3N4CC3CCCCC3)cc2)c1 (stereo not given in full),nt,5,nt,-4,nt
O=C(C1CC1)N1CC(=O)N2[C@@H](CO)[C@@H](c3ccc(C#Cc4cccc(F)c4)cc3)[C@@H]2C1,nt,27,nt,3,nt
O=C(Nc1ccc2c(c1)[C@@H]1C[C@@H](CC(=O)N3CCc4ccccc4C3)O[C@@H](CO)[C@@H]1O2)Nc1ccccc1F,nt,64*,nt,3,nt
COc1ccc(-n2cc(-c3ccc(OC(F)F)cc3)[n+]3c2CCCCC3)cc1,-2,86*,3,5,1
N#C[C@@H]1[C@@H](c2ccc(-c3ccc(F)cc3)cc2)[C@@H](CO)N1S(=O)(=O)Cc1ccccc1,nt,69*,nt,-3,nt
C[C@@H](NC(=O)C[C@@H]1C[C@H]2c3cc(NS(C)(=O)=O)ccc3O[C@H]2[C@H](CO)O1)c1ccccc1,nt,7,nt,-11,nt
C[C@@H]1CN([C@H](C)CO)C(=O)c2cc(NC(=O)Nc3ccc(C(F)(F)F)cc3)ccc2O[C@@H](C)CCCCO[C@@H]1CN(C)S(=O)(=O)c1ccccc1,nt,-6,nt,0,nt
C[C@H](CO)N1C[C@H](C)[C@@H](CN(C)CC2CCOCC2)Oc2cc(C3=CCCC3)ccc2S1(=O)=O,nt,7,nt,11,nt
O=C(c1cccc(F)c1)N1CC(=O)N2[C@H](CO)[C@H](c3ccc(-c4ccccc4F)cc3)[C@H]2C1,nt,1,nt,-2,nt
C[C@@H]1CN([C@H](C)CO)C(=O)c2cc(NC(=O)c3ccncc3)ccc2O[C@@H](C)CCCCO[C@@H]1CN(C)Cc1ccc2c(c1)OCO2,nt,-6,nt,2,nt
CCNC(=O)CC1C(=O)N(C)C(=S)N1NC(=O)c1ccc(Cl)cc1 (stereo not given),9,nt,4,nt,-4
O=C(NCCc1ccc(F)cc1)Nc1ccc([N+](=O)[O-])cc1,-111,-30,-28,nt,14
CC(=O)c1ccccc1-c1csc2ncnc(Sc3nnnn3C)c12,8,86*,43,8,-27
Cc1noc(C)c1NC(=O)N(C)C[C@@H]1OCCCC[C@H](C)Oc2ccc(NC(=O)Nc3ccc(F)cc3)cc2C(=O)N([C@@H](C)CO)C[C@H]1C,nt,7,nt,-5,nt

# Screens deposited in PubChem BioAssay by several laboratories.
